Values joined by “and” are separate entries in the source; they are usually repeats but may differ in a detail not shown here. Equal entries are not always repeated. Active and inactive are the calls of the source.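 How the source made its calls: active means mean z-score across replicates of 1.96 or higher in either the MELAS or the Rieske mutant cell line; inactive means the rest.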 Non-standard residues stand in square brackets, D forms with d. Residues, ends and D or L forms follow the SMILES beside them. pGlu = O=C1CC[C@@H](C(=O)O)N1; Thz = O=C(O)[C@@H]1CSCN1
Assay: MELAS cybrid and Rieske KO viability enhancers – cell-based, MELAS cybrids, Rieske KO mouse fibroblasts, CellTiter-Glo, primary screen (AID 1508586);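 further: test concentration not given here; z relative to plate mean and SD of compound and empty wells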
Conditions: MELAS cybrid survival, low glucose, CellTiter-Glo 48 h; stronger effect = higher value

| Structure (SMILES) | z-score |
| --- | --- |
| O=C1CN2Cc3c(ccc(Cl)c3Cl)N=C2N1 | -0.241 (inactive) and 0.475 (inactive) and -0.0504 (inactive) |
| O=c1[nH]c(=O)n(C2CCCO2)cc1F (stereo not given) | -0.322 (inactive) and 0.511 (inactive) and 0.255 (inactive) |
| CSc1nc2cc(Oc3cccc(Cl)c3Cl)c(Cl)cc2[nH]1 | -0.167 (inactive) and -0.17 (inactive) |
| CN(C)CCc1c[nH]c2ccc(Cn3cncn3)cc12 | -0.276 (inactive) and 0.545 (inactive) |
| COc1ccc(C[C@H](C)NC[C@@H](O)c2ccc(O)c(NC=O)c2)cc1 | -0.844 (inactive) |
| CC(C)C[C@H](NC(=O)[C@@H](O)[C@H](N)Cc1ccccc1)C(=O)O | -0.957 (inactive) |
| C[C@@H](c1ncncc1F)[C@](O)(Cn1cncn1)c1ccc(F)cc1F | 0.391 (inactive) |
| CN(C)CCCC1(c2ccc(F)cc2)OCc2cc(C#N)ccc21 (stereo not given) | -0.338 (inactive) and 0.623 (inactive) and -0.34 (inactive) |
| CCOC(=O)c1ccc(OC(=O)CCCCCN=C(N)N)cc1 | -0.35 (inactive) and 0.272 (inactive) |
| Cc1c(C(=O)NN2CCCCC2)nn(-c2ccc(Cl)cc2Cl)c1-c1ccc(I)cc1 | -0.338 (inactive) |
| CC(C)NCC(O)c1ccc(NS(C)(=O)=O)cc1 (stereo not given) | -0.308 (inactive) and -0.43 (inactive) and 0.386 (inactive) |
| CC(=O)NC[C@H]1CN(c2ccc(N3CCOCC3)c(F)c2)C(=O)O1 | -0.794 (inactive) and 0.174 (inactive) |
| O=C(c1ccc(OCCN2CCCCC2)cc1)c1c(-c2ccc(O)cc2)sc2cc(O)ccc12 | -0.537 (inactive) and -0.644 (inactive) and -0.85 (inactive) |
| O=C1CC[C@@H](C(=O)N2CSC[C@H]2C(=O)O)N1 ([pGlu]-[Thz]-OH) | 0.585 (inactive) |
| CNCC[C@@H](Oc1ccccc1C)c1ccccc1 | -1.06 (inactive) |
| CN(C)CCOc1ccc(/C(=C(/CCCl)c2ccccc2)c2ccccc2)cc1 | -2.09 (inactive) and -0.316 (inactive) |
| CC(C)(S)C(N)C(=O)O (stereo not given) | 0.615 (inactive) |
| Cc1cnc(C(=O)NCCc2ccc(S(=O)(=O)NC(=O)NC3CCCCC3)cc2)cn1 | 0.0771 (inactive) and 0.00808 (inactive) and -0.837 (inactive) |
| C/C(=C\C(=O)OCCCCCCCCC(=O)O)C[C@@H]1OC[C@H](C[C@@H]2O[C@H]2[C@@H](C)[C@H](C)O)[C@@H](O)[C@H]1O | -3.53 (inactive) |
| COc1ccc2[nH]c(S(=O)Cc3ncc(C)c(OC)c3C)nc2c1 (stereo not given) | -0.201 (inactive) |
| CN1[C@@H]2CCC[C@H]1CC(NC(=O)c1nn(C)c3ccccc13)C2 (stereo not given in full) | 0.342 (inactive) and -0.62 (inactive) |
| COc1c(N2C[C@@H]3CCCN[C@@H]3C2)c(F)cc2c(=O)c(C(=O)O)cn(C3CC3)c12 | -0.444 (inactive) and -0.324 (inactive) |
| CCN(CC)CC#CCOC(=O)C(O)(c1ccccc1)C1CCCCC1 (stereo not given) | -0.351 (inactive) and 0.357 (inactive) |
| COc1nc(C)nc(Cl)c1NC1=NCCN1 | -0.211 (inactive) and 0.715 (inactive) |
| Cc1cc2c(s1)Nc1ccccc1N=C2N1CCN(C)CC1 | -0.362 (inactive) and 0.328 (inactive) and 0.46 (inactive) |

Same assay, conditions: Rieske KO mouse fibroblast survival, low glucose, CellTiter-Glo 72 h

| Structure (SMILES) | z-score |
| --- | --- |
| O=C1CN2Cc3c(ccc(Cl)c3Cl)N=C2N1 | -0.321 and 0.64 and -0.821 |
| O=c1[nH]c(=O)n(C2CCCO2)cc1F (stereo not given) | -0.199 and -0.575 and -0.0895 |
| CSc1nc2cc(Oc3cccc(Cl)c3Cl)c(Cl)cc2[nH]1 | -0.137 and -0.629 |
| CN(C)CCc1c[nH]c2ccc(Cn3cncn3)cc12 | 0.697 and -0.263 |
| COc1ccc(C[C@H](C)NC[C@@H](O)c2ccc(O)c(NC=O)c2)cc1 | -0.643 |
| CC(C)C[C@H](NC(=O)[C@@H](O)[C@H](N)Cc1ccccc1)C(=O)O | 0.817 |
| C[C@@H](c1ncncc1F)[C@](O)(Cn1cncn1)c1ccc(F)cc1F | -0.0394 |
| CN(C)CCCC1(c2ccc(F)cc2)OCc2cc(C#N)ccc21 (stereo not given) | -0.153 and 0.348 and -0.881 |
| CCOC(=O)c1ccc(OC(=O)CCCCCN=C(N)N)cc1 | 0.185 and -0.0147 |
| Cc1c(C(=O)NN2CCCCC2)nn(-c2ccc(Cl)cc2Cl)c1-c1ccc(I)cc1 | -0.0666 |
| CC(C)NCC(O)c1ccc(NS(C)(=O)=O)cc1 (stereo not given) | 0.759 and -0.504 and 0.277 |
| CC(=O)NC[C@H]1CN(c2ccc(N3CCOCC3)c(F)c2)C(=O)O1 | -2.51 and -1.01 |
| O=C(c1ccc(OCCN2CCCCC2)cc1)c1c(-c2ccc(O)cc2)sc2cc(O)ccc12 | 0.306 and -0.238 and 0.0318 |
| O=C1CC[C@@H](C(=O)N2CSC[C@H]2C(=O)O)N1 ([pGlu]-[Thz]-OH) | -0.48 |
| CNCC[C@@H](Oc1ccccc1C)c1ccccc1 | -0.171 |
| CN(C)CCOc1ccc(/C(=C(/CCCl)c2ccccc2)c2ccccc2)cc1 | -0.803 and -1.13 |
| CC(C)(S)C(N)C(=O)O (stereo not given) | 0.358 |
| Cc1cnc(C(=O)NCCc2ccc(S(=O)(=O)NC(=O)NC3CCCCC3)cc2)cn1 | 0.368 and 0.143 and -0.894 |
| C/C(=C\C(=O)OCCCCCCCCC(=O)O)C[C@@H]1OC[C@H](C[C@@H]2O[C@H]2[C@@H](C)[C@H](C)O)[C@@H](O)[C@H]1O | -3.7 |
| COc1ccc2[nH]c(S(=O)Cc3ncc(C)c(OC)c3C)nc2c1 (stereo not given) | 0.0948 |
| CN1[C@@H]2CCC[C@H]1CC(NC(=O)c1nn(C)c3ccccc13)C2 (stereo not given in full) | 0.00777 and -1.31 |
| COc1c(N2C[C@@H]3CCCN[C@@H]3C2)c(F)cc2c(=O)c(C(=O)O)cn(C3CC3)c12 | 0.523 and -0.694 |
| CCN(CC)CC#CCOC(=O)C(O)(c1ccccc1)C1CCCCC1 (stereo not given) | 0.474 and 0.0643 |
| COc1nc(C)nc(Cl)c1NC1=NCCN1 | 0.176 and 0.122 |
| Cc1cc2c(s1)Nc1ccccc1N=C2N1CCN(C)CC1 | 0.469 and -0.59 and 1.26 |

Source: PubChem BioAssay
